In PubChem BioAssay (NCATS):
Records with an inconclusive call do not appear. Unmarked numbers belong to inactive results. Calls of active or inactive are those of the source. Calls come from the whole dose curve; as a rule, active = well fitted cell-killing curve with a large enough effect; inconclusive = small, poorly fitted or top-dose-only effect, or effect the other way; inactive = no such curve, though single readings can be large or run the other way.

Assay: Viability qHTS for spleen associated tyrosine kinase inhibitor (SYKi) drug resistant MV4-11 cells (AID 1963824); note: nearly all actives have a fitted effect of over 35% in size
Conditions: SYKi-resistant MV4-11 viability, CellTiter-Glo, 72 h; series mostly up to 45 µM
Procedure, shortened: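 SYK-inhibitor-resistant MV4-11 AML cells were seeded at 500 per well onto compound and cultured 72 hours (37 °C, 5% CO2). CellTiter-Glo was then added, and after 10 min at room temperature, luminescence gave viability.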
Potency is the fitted concentration of half-maximal effect.

SMILES	Potency	viability, % of control
C=C1CCC2C(C(C)(C)O)CCC2(C)CC(O)C(=C)CCC1O (stereo not given)	11.4 µM (active)	
CCc1ccc2nc(Nc3cc(Cc4ccccc4)nc(NC4CCC(O)CC4)n3)sc2c1 (stereo not given)	6.61 µM (active)	
CC(C)C1NC(=O)C2CCCN2C1=O (stereo not given)	inactive	
C=C1C(=O)O[C@H]2C[C@@H](C)[C@@H]3CCC(=O)[C@@]3(C)C[C@H]12	2.59 µM (active)	
COc1cc2c(cc1-c1c(C)noc1C)ncc1[nH]c(=O)n(C(C)c3ccccn3)c12 (stereo not given)	0.366 µM (active)	
Cc1ccc(NC(=O)c2cccc(C(C)(C)C#N)c2)cc1Nc1ccc2ncn(C)c(=O)c2c1	1.48 µM (active)	
C/C(=C\C=C\C(C)C1CCC2(C)C3CCC4C(C)(C)C(=O)CCC45CC35CCC12C)C(=O)O (stereo not given)	6.32 µM (active)	
CCN(CC)CCCS(=O)(=O)N[C@H](CCc1ccccc1)c1nc(Cc2ccc(Br)cc2)no1	20.6 µM (active)	
CS(=O)(=O)N(CC(=O)NCC1CC1)c1cc(C(F)(F)F)ccc1Cl	inactive	
O=c1cc(-c2cccc(O)c2)oc2c(O)c(O)ccc12	16.4 µM (active)	
CC1NC(=O)C(Cc2c[nH]c3ccccc23)NC1=O (stereo not given)	inactive	
O=C(OCC(O)CO[C@@H]1O[C@H](C(=O)O)[C@@H](O)[C@H](O)[C@H]1O)c1ccccc1 (stereo not given in full)	inactive	
O=C(O[C@H]1[C@@H]2C=CO[C@@H](O[C@@H]3O[C@H](CO)[C@@H](O)[C@H](O)[C@H]3O)[C@@H]2[C@@]2(CO)O[C@@H]12)c1ccc(O)c(O)c1	inactive	
C=C1C(=O)O[C@@H]2C[C@@H](C)[C@]34C[C@]5(C(=O)O[C@H]6CC(C)=C([C@H](C)CCCO)[C@H](OC(=O)C(C)CC)[C@H]65)[C@@H](C(C)=C3C[C@@H]12)[C@H]4OC(C)=O (stereo not given in full)	2.43 µM (active)	
CC(=O)O[C@@H]1[C@H](O[C@@H]2OC[C@](O)(CO)[C@H]2O)[C@@H](O[C@@H]2O[C@@H](C)[C@H](O)[C@@H](O[C@@H]3O[C@H](CO)[C@@H](O)[C@H](O)[C@H]3O)[C@H]2O)[C@H](OC(=O)[C@]23CCC(C)(C)C[C@H]2C2=CCC4[C@@]5(C)C[C@H](O)[C@H](O[C@@H]6O[C@H](C(=O)O)[C@@H](O)[C@H](O)[C@H]6O)[C@@](C)(C(=O)O)C5CC[C@@]4(C)[C@]2(C)CC3)O[C@@H]1C (stereo not given in full)		95.1% [at 9.25 µM]
COc1ccc(CNC(=O)c2cc(-c3cncc(C)c3)ncc2-c2nccs2)nc1OC	inactive	
C=CC1C(O[C@@H]2O[C@H](CO)[C@@H](O)[C@H](O)[C@H]2O)OC=C(C(=O)OC)C1CC(=O)O (stereo not given in full)	inactive	
CCCCC[C@H](O)C=C[C@H]1[C@H](O)CC(=O)[C@H]1CC=CCCCC(=O)O	0.0186 µM (active)	
C#CCN(Cc1cc2c(=O)n(C)c(CN3CCN(C)CC3)nc2cc1Cl)c1ccc(C(=O)NCc2cccnc2)cc1	inactive	
CC(=O)OC[C@@]12[C@H](O)C[C@]3(C)C(=CCC4[C@@]5(C)CC[C@H](O[C@@H]6O[C@H](C(=O)O)[C@@H](O[C@@H]7O[C@H](CO)[C@@H](O)[C@H](O)[C@H]7O)[C@H](O)[C@H]6O[C@@H]6O[C@H](CO)[C@@H](O)[C@H](O)[C@H]6O)[C@](C)(CO)C5CC[C@]43C)[C@@H]1CC(C)(C)[C@@H](OC(C)=O)[C@@H]2O (stereo not given in full)		95.8% [at 9.25 µM]
CC(C)CC(=O)O[C@@H]1OC=C(CO[C@@H]2O[C@H](CO[C@@H]3O[C@H](CO)[C@@H](O)[C@H](O)[C@H]3O)[C@@H](O)[C@H](O)[C@H]2O)[C@H]2C[C@H](O)[C@@H](CO)[C@@H]12	inactive	
Cc1cc(C)c(Nc2ccnc(Nc3ccc(C#N)cc3)n2)c(C)c1	4.11 µM (active)	
CC1(C)CCC2(C(=O)OC3OC(COC4OC(CO)C(O)C(O)C4O)C(O)C(O)C3O)CCC3(C)C(=CCC4C5(C)CCC(O)C(C)(C(=O)O)C5CCC43C)C2C1O (stereo not given)		102% [at 9.25 µM]
O=C(/C=C/c1ccc(O)cc1)N[C@@H](Cc1ccc(O)cc1)C(=O)O	inactive	
COC12CC3C(C(C)C1=CC(=O)O2)C(O)C(OC(C)=O)C1C(C)(C)C(OC(C)=O)CCC31C (stereo not given)	inactive	
C=CC(=O)N1CCN(C(=O)CNc2cc(I)c(Cl)cc2O)CC1	6.51 µM (active)	
COc1c(O)cc2c(c1O)C(=O)O[C@H](C)[C@H]2O	inactive	
N#Cc1cnc2c(Cl)cc(NCc3cn(CCN4CCCCCC4)nn3)cc2c1Nc1ccc(F)c(Cl)c1	13 µM (active)	
O=C(O)CCc1cccc(O[C@@H]2O[C@H](CO)[C@@H](O)[C@H](O)[C@H]2O)c1O	inactive	
CC1CCC2(C(=O)O)CCC3(C)C(=CCC4C5(C)CCC(OC(=O)/C=C/c6ccccc6)C(C)(C)C5CCC43C)C2C1C (stereo not given)	inactive	
